PubChem BioAssay (EPA / NIEHS)
Activity calls are given as the source filed them. How the source made its calls: active means hit-call score of the fitted dose curve at least 0.9, where 1 is the maximum; inactive means score below 0.9.

Assay: ATG_GRE_CIS: Attagene CIS-FACTORIAL HepG2 Assay for human Glucocorticoid Response Elements (GRE) (AID 2282947)
Conditions: HepG2 GRE cis-reporter, Attagene multiplex mRNA; actives raise or lower the signal
Summary of the method: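 Reporter transcripts read by RT-PCR with capillary electrophoresis fluorescence after a 24 h chemical exposure of HepG2 cells transiently transfected with multiple cis-element reporter units. Gain or loss fitted against DMSO.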

Q: Which outcome does the source give for O=C1CCC(=O)N1Cl here?
A: inactive

Q: For OC1CCCCCCCCCCC1, which outcome is on record?
A: inactive

Q: With COC(=O)c1cc(Cl)ccc1[N+](=O)[O-] as the compound, how does the outcome read?
A: inactive

Q: Which outcome does the source give for c1ccc2c(c1)ccc1ncccc12 here?
A: inactive

Q: With O=C(Nc1ccccc1SSc1ccccc1NC(=O)c1ccccc1)c1ccccc1 as the compound, how does the outcome read?
A: inactive

Q: For Cc1cccc(OCCOc2cccc(C)c2)c1, which outcome is on record?
A: inactive

Q: With c1ccc(CNCc2ccccc2)cc1 as the compound, how does the outcome read?
A: inactive

Q: For CC(C)CCCCCOC(=O)CCS, which outcome is on record?
A: inactive

Q: Which outcome does the source give for O=c1[nH]c(=O)c2[nH]c(=O)[nH]c2[nH]1 here?
A: inactive

Q: With O=C(OCC1CCC2OC2C1)C1CCC2OC2C1 (stereo not given) as the compound, how does the outcome read?
A: inactive

Q: With C=CC(=O)OCCOC(=O)C=C as the compound, how does the outcome read?
A: inactive

Q: With O=c1[nH]nc(-c2ccc([N+](=O)[O-])o2)o1 as the compound, how does the outcome read?
A: inactive

Q: Which outcome does the source give for CCOC(=O)CC(C(C)=O)C(C)=O here?
A: inactive

Q: Which outcome does the source give for O=C1CCCN1CCO here?
A: inactive

Q: For CCCCCCCCC(=O)OCC, which outcome is on record?
A: inactive

Q: With CC(C)C1=CC2=CC[C@@H]3[C@](C)(CCC[C@@]3(C)C(=O)O)[C@H]2CC1 as the compound, how does the AC50 read?
A: 119 µM (active)

Q: With O=C1CCCCCCCCCCC(=O)OCCO1 as the compound, how does the outcome read?
A: inactive

Q: For CCCCCCCCCCCCCCCCCC#N, which outcome is on record?
A: inactive

Q: For CC(=O)Nc1ccc2c(c1)Cc1cc(NC(C)=O)ccc1-2, which outcome is on record?
A: inactive

Q: Which outcome does the source give for CCCCCCCCCCCCCOP(=O)(O)O here?
A: inactive

Q: For CC(C)(C)C1CCCCC1=O (stereo not given), which outcome is on record?
A: inactive

Q: With SCCc1cnccn1 as the compound, how does the outcome read?
A: inactive

Q: For COc1ccc(NC(C)=O)cc1N, which outcome is on record?
A: inactive

Q: Which outcome does the source give for CCC(CO)CO here?
A: inactive

Q: For COc1c2ccoc2cc2oc(=O)ccc12, which outcome is on record?
A: inactive

Q: Which outcome does the source give for O=C(Nc1ccccc1)c1ccccc1O here?
A: inactive

Q: Which outcome does the source give for C=C[Si](OC(C)=O)(OC(C)=O)OC(C)=O here?
A: inactive

Q: With Cc1ccc2c(c1)C(=O)c1ccccc1C2=O as the compound, how does the outcome read?
A: inactive

Q: Which outcome does the source give for CCCCCCCOC(=O)CCC here?
A: inactive

Q: For CC(C)(C)c1ccc(N)cc1, which outcome is on record?
A: inactive

Q: Which outcome does the source give for CC(=O)Nc1nnc(S(N)(=O)=O)s1 here?
A: inactive

Q: Which outcome does the source give for [Cl][Bi]([Cl])([c]1ccccc1)([c]1ccccc1)[c]1ccccc1 here?
A: inactive

Q: With CCCCC(CC)COC(=O)c1ccccc1O (stereo not given) as the compound, how does the outcome read?
A: inactive

Q: Which outcome does the source give for CCC(CC)C(=O)O here?
A: inactive

Q: Which outcome does the source give for CCCCC(CC)COCC1CO1 (stereo not given) here?
A: inactive

Q: With CCC(C)OC(=O)c1ccc(O)cc1 (stereo not given) as the compound, how does the outcome read?
A: inactive

Q: For O=C(O)CCCCCCCCCC(=O)O, which outcome is on record?
A: inactive

Q: For COc1ccc(C(Cl)=C(c2ccc(OC)cc2)c2ccc(OC)cc2)cc1, which outcome is on record?
A: inactive

Q: Which outcome does the source give for C=CC(=O)OCCC(=O)O here?
A: inactive

Q: Which outcome does the source give for C=C(C)c1cccc(C(C)(C)N=C=O)c1 here?
A: inactive

Assay: ATG_ISRE_CIS: Attagene CIS-FACTORIAL HepG2 Assay for human Interferon Regulatory Factor 1 (IRF1) binding to an Interferon-Stimulated Response Element (ISRE) (AID 2282948)
Conditions: HepG2 ISRE cis-reporter (Attagene), mRNA transcription readout; actives raise or lower the signal
Summary of the method: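 Signal reflects induction or loss of ISRE-linked reporter mRNA in transiently transfected HepG2 cells after a 24 h treatment, detected by fluorescent RT-PCR fragments on capillary electrophoresis and normalised to DMSO.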

Q: Which outcome does the source give for O=C1CCC(=O)N1Cl here?
A: inactive

Q: For OC1CCCCCCCCCCC1, which outcome is on record?
A: inactive

Q: Which outcome does the source give for COC(=O)c1cc(Cl)ccc1[N+](=O)[O-] here?
A: inactive

Q: Which AC50 does the source give for c1ccc2c(c1)ccc1ncccc12 here?
A: 150 µM (active)

Q: With O=C(Nc1ccccc1SSc1ccccc1NC(=O)c1ccccc1)c1ccccc1 as the compound, how does the outcome read?
A: inactive

Q: With Cc1cccc(OCCOc2cccc(C)c2)c1 as the compound, how does the outcome read?
A: inactive

Q: With c1ccc(CNCc2ccccc2)cc1 as the compound, how does the outcome read?
A: inactive

Q: Which outcome does the source give for CC(C)CCCCCOC(=O)CCS here?
A: inactive

Q: For O=c1[nH]c(=O)c2[nH]c(=O)[nH]c2[nH]1, which outcome is on record?
A: inactive

Q: For O=C(OCC1CCC2OC2C1)C1CCC2OC2C1 (stereo not given), which outcome is on record?
A: inactive

Q: With C=CC(=O)OCCOC(=O)C=C as the compound, how does the AC50 read?
A: 25.6 µM (active)

Q: Which outcome does the source give for O=c1[nH]nc(-c2ccc([N+](=O)[O-])o2)o1 here?
A: inactive

Q: For CCOC(=O)CC(C(C)=O)C(C)=O, which outcome is on record?
A: inactive

Q: With O=C1CCCN1CCO as the compound, how does the outcome read?
A: inactive

Q: For CCCCCCCCC(=O)OCC, which outcome is on record?
A: inactive

Q: With CC(C)C1=CC2=CC[C@@H]3[C@](C)(CCC[C@@]3(C)C(=O)O)[C@H]2CC1 as the compound, how does the outcome read?
A: inactive

Q: For O=C1CCCCCCCCCCC(=O)OCCO1, which outcome is on record?
A: inactive

Q: With CCCCCCCCCCCCCCCCCC#N as the compound, how does the outcome read?
A: inactive

Q: For CC(=O)Nc1ccc2c(c1)Cc1cc(NC(C)=O)ccc1-2, which outcome is on record?
A: inactive

Q: Which outcome does the source give for CCCCCCCCCCCCCOP(=O)(O)O here?
A: inactive

Q: With CC(C)(C)C1CCCCC1=O (stereo not given) as the compound, how does the outcome read?
A: inactive

Q: For SCCc1cnccn1, which AC50 is on record?
A: 43.3 µM (active)

Q: With COc1ccc(NC(C)=O)cc1N as the compound, how does the outcome read?
A: inactive

Q: With CCC(CO)CO as the compound, how does the outcome read?
A: inactive

Q: With COc1c2ccoc2cc2oc(=O)ccc12 as the compound, how does the outcome read?
A: inactive

Q: With O=C(Nc1ccccc1)c1ccccc1O as the compound, how does the outcome read?
A: inactive

Q: Which outcome does the source give for C=C[Si](OC(C)=O)(OC(C)=O)OC(C)=O here?
A: inactive

Q: With Cc1ccc2c(c1)C(=O)c1ccccc1C2=O as the compound, how does the outcome read?
A: inactive

Q: With CCCCCCCOC(=O)CCC as the compound, how does the outcome read?
A: inactive

Q: With CC(C)(C)c1ccc(N)cc1 as the compound, how does the outcome read?
A: inactive

Q: Which outcome does the source give for CC(=O)Nc1nnc(S(N)(=O)=O)s1 here?
A: inactive

Q: For [Cl][Bi]([Cl])([c]1ccccc1)([c]1ccccc1)[c]1ccccc1, which AC50 is on record?
A: 2.74 µM (active)

Q: Which outcome does the source give for CCCCC(CC)COC(=O)c1ccccc1O (stereo not given) here?
A: inactive

Q: For CCC(CC)C(=O)O, which outcome is on record?
A: inactive

Q: With CCCCC(CC)COCC1CO1 (stereo not given) as the compound, how does the outcome read?
A: inactive

Q: With CCC(C)OC(=O)c1ccc(O)cc1 (stereo not given) as the compound, how does the outcome read?
A: inactive

Q: Which outcome does the source give for O=C(O)CCCCCCCCCC(=O)O here?
A: inactive

Q: Which outcome does the source give for COc1ccc(C(Cl)=C(c2ccc(OC)cc2)c2ccc(OC)cc2)cc1 here?
A: inactive

Q: With C=CC(=O)OCCC(=O)O as the compound, how does the outcome read?
A: inactive

Q: With C=C(C)c1cccc(C(C)(C)N=C=O)c1 as the compound, how does the outcome read?
A: inactive

Assay: ATG_M_32_CIS: Attagene CIS-FACTORIAL HepG2 Assay for M32 Transcription Factor (Internal Marker) (AID 2282949);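 further: background control marker of the multiplexed CIS panel rather than a real target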
Conditions: HepG2 Attagene cis-factorial M32 reporter, mRNA; actives raise or lower the signal
Summary of the method: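 HepG2 transfectants (cis-regulated reporter transcription units) dosed 24 h. Reporter mRNA by RT-PCR plus CE, analysed as gain or loss relative to DMSO.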

Q: For O=C1CCC(=O)N1Cl, which outcome is on record?
A: inactive

Q: For OC1CCCCCCCCCCC1, which outcome is on record?
A: inactive

Q: For COC(=O)c1cc(Cl)ccc1[N+](=O)[O-], which outcome is on record?
A: inactive

Q: For c1ccc2c(c1)ccc1ncccc12, which outcome is on record?
A: inactive

Q: Which outcome does the source give for O=C(Nc1ccccc1SSc1ccccc1NC(=O)c1ccccc1)c1ccccc1 here?
A: inactive

Q: Which outcome does the source give for Cc1cccc(OCCOc2cccc(C)c2)c1 here?
A: inactive

Q: With c1ccc(CNCc2ccccc2)cc1 as the compound, how does the outcome read?
A: inactive

Q: With CC(C)CCCCCOC(=O)CCS as the compound, how does the outcome read?
A: inactive

Q: For O=c1[nH]c(=O)c2[nH]c(=O)[nH]c2[nH]1, which outcome is on record?
A: inactive

Q: For O=C(OCC1CCC2OC2C1)C1CCC2OC2C1 (stereo not given), which outcome is on record?
A: inactive

Q: For C=CC(=O)OCCOC(=O)C=C, which outcome is on record?
A: inactive

Q: For O=c1[nH]nc(-c2ccc([N+](=O)[O-])o2)o1, which outcome is on record?
A: inactive

Q: For CCOC(=O)CC(C(C)=O)C(C)=O, which outcome is on record?
A: inactive

Q: For O=C1CCCN1CCO, which outcome is on record?
A: inactive

Q: For CCCCCCCCC(=O)OCC, which outcome is on record?
A: inactive

Q: Which outcome does the source give for CC(C)C1=CC2=CC[C@@H]3[C@](C)(CCC[C@@]3(C)C(=O)O)[C@H]2CC1 here?
A: inactive

Q: With O=C1CCCCCCCCCCC(=O)OCCO1 as the compound, how does the outcome read?
A: inactive

Q: With CCCCCCCCCCCCCCCCCC#N as the compound, how does the outcome read?
A: inactive

Q: With CC(=O)Nc1ccc2c(c1)Cc1cc(NC(C)=O)ccc1-2 as the compound, how does the outcome read?
A: inactive

Q: For CCCCCCCCCCCCCOP(=O)(O)O, which outcome is on record?
A: inactive

Q: For CC(C)(C)C1CCCCC1=O (stereo not given), which outcome is on record?
A: inactive

Q: For SCCc1cnccn1, which outcome is on record?
A: inactive

Q: For COc1ccc(NC(C)=O)cc1N, which outcome is on record?
A: inactive

Q: For CCC(CO)CO, which outcome is on record?
A: inactive

Q: With COc1c2ccoc2cc2oc(=O)ccc12 as the compound, how does the outcome read?
A: inactive

Q: For O=C(Nc1ccccc1)c1ccccc1O, which outcome is on record?
A: inactive

Q: For C=C[Si](OC(C)=O)(OC(C)=O)OC(C)=O, which outcome is on record?
A: inactive

Q: For Cc1ccc2c(c1)C(=O)c1ccccc1C2=O, which outcome is on record?
A: inactive

Q: Which outcome does the source give for CCCCCCCOC(=O)CCC here?
A: inactive

Q: Which outcome does the source give for CC(C)(C)c1ccc(N)cc1 here?
A: inactive

Q: Which outcome does the source give for CC(=O)Nc1nnc(S(N)(=O)=O)s1 here?
A: inactive

Q: With [Cl][Bi]([Cl])([c]1ccccc1)([c]1ccccc1)[c]1ccccc1 as the compound, how does the outcome read?
A: inactive

Q: With CCCCC(CC)COC(=O)c1ccccc1O (stereo not given) as the compound, how does the outcome read?
A: inactive

Q: Which outcome does the source give for CCC(CC)C(=O)O here?
A: inactive

Q: For CCCCC(CC)COCC1CO1 (stereo not given), which outcome is on record?
A: inactive

Q: Which outcome does the source give for CCC(C)OC(=O)c1ccc(O)cc1 (stereo not given) here?
A: inactive

Q: For O=C(O)CCCCCCCCCC(=O)O, which outcome is on record?
A: inactive

Q: With COc1ccc(C(Cl)=C(c2ccc(OC)cc2)c2ccc(OC)cc2)cc1 as the compound, how does the outcome read?
A: inactive

Q: For C=CC(=O)OCCC(=O)O, which outcome is on record?
A: inactive

Q: Which outcome does the source give for C=C(C)c1cccc(C(C)(C)N=C=O)c1 here?
A: inactive
